Screening data (PubChem)
An excerpt weighted towards active compounds, which were near 6.5% of everything screened.
FMDV antiviral – High Throughput Screening for Foot and Mouth Disease Virus Antivirals. Potency, µM (titrated, usually from 57.9 µM), without a hit: at the top dose activity change, negative = inhibition, usual class: inhibitors. actives 1.2% (n = 410,000). FMDV antiviral cell-based qHTS. AID 1159524, 2015; calls by dose curve; tested in HEK293T cells; note: read-out not given here; potency is the fitted concentration of half-maximal effect; nearly all actives have a fitted effect of over 45% in size
LASV entry inh – qHTS for Inhibitors of binding or entry into cells for Lassa Virus; Lassa virus pseudotype entry inhibition, cell reporter; Potency, µM (series often up to 37.9 µM), inactives show top-dose activity change, negative = inhibition, most hits filed as inhibitors; actives 1.2% (n = 300,000); calls by dose curve; tested in HEK293 cells; note: potency is the fitted concentration of half-maximal effect; nearly all actives have a fitted effect of over 50% in size
MARV entry inh – qHTS for inhibitors of binding or entry into cells for Marburg Virus; Marburg virus pseudotyped entry inhibition, cell reporter; Potency, µM (doses to about 37.8 µM), for inactives: top-dose activity change, negative = inhibition, most hits filed as inhibitors; actives 1.8% (n = 300,000); AID 540276, 2011; calls by dose curve; tested in HEK293 cells; note: potency is the fitted concentration of half-maximal effect
Vaccinia Venus – qHTS for Stage-Specific Inhibitors of Vaccinia Orthopoxvirus: Venus Reporter Primary qHTS; Vaccinia virus Venus reporter expression, fluorescence; Potency, µM (titrated, usually from 36.5 µM), inactives show at the top dose activity change, negative = inhibition, most hits filed as inhibitors; actives 0.46% (n = 330,000); calls by dose curve; tested in A549 cells; note: potency is the fitted concentration of half-maximal effect; nearly all actives have a fitted effect of over 30% in size
VACV mCherry inh – qHTS for Stage-Specific Inhibitors of Vaccinia Orthopoxvirus: mCherry Reporter Primary qHTS; actives 0.63% (n = 310,000); Potency, µM (titrated, usually from 36.5 µM), inactives show at the highest dose activity change, negative = inhibition, usual class: inhibitors; AID 720579, 2013; Vaccinia virus mCherry reporter infection, fluorescence; calls by dose curve; tested in A549 cells; note: potency is the fitted concentration of half-maximal effect; nearly all actives have a fitted effect of over 35% in size
HCMV inh – qHTS Assay for inhibitors of the human cytomegalovirus (HCMV) | activity change, negative = inhibition, % at 57.5 µM | AID 1259415, 2018 | actives 4.5% (n = 410,000) | HFF cells, HCMV-luciferase reporter, 72 h; stronger effect = lower value; in the data active = activity change below about -60%; inconclusive = no clear call, values can overlap the other calls; inactive = above about -39%
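After 16 h attachment at 37C, HFF cells received test compound and HCMV-luciferase (1 PFU/cell); reporter luminescence read 72 h later, data normalized against buffer-only and known inhibitor Salinomycin.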
Active calls of the source: *; i = inactive; ? = inconclusive; / = not tested or not shown; [ ] = dose if it differs, or a comment. % is set by controls: 0 for no effect and ±100 for the full control effect.

SMILES | FMDV antiviral | LASV entry inh | MARV entry inh | Vaccinia Venus | VACV mCherry inh | HCMV inh
CCOC(=O)N1CCN(c2nc(CN3CCCCC3CCO)nc3c(C)cccc23)CC1 (stereo not given) | -10.4% | / | / | -12.3% | i | /
Cc1cccc(NC(=O)CN2C(=O)CCn3nc(-c4cccn4C)cc32)c1C | 50.3% | -4.2%[46.1 µM] | / | 7.5% | -16.6% | 13.2
CC(=NNC(=S)N1CC2CCC(CC2)C1)c1ccncn1 | 0.0% | 0.316µM* | ? | 6.31µM* | 1.58µM* | -97.5*
Cc1nc(NCCN2CCOCC2)c2oc3ccccc3c2n1 | -8.1% | -11.0% | 7.7% | -5.3% | i | 8.4
COc1ccc(N/C(N)=N/c2nc(C)cc(C)n2)cc1 | -19.4% | / | / | -27.4% | -3.3% | -32.7
O=C(COc1ccc2ccc(=O)oc2c1)NC1CCCC1 | -14.8% | / | / | / | / | -62.3*
O=C(Cn1c(SCCOc2ccccc2Cl)nc2ccccc21)N1CCOCC1 | -5.5% | 21.0%[46.1 µM] | 9.3%[46.1 µM] | -1.7% | 1.3% | 14.5
CCCOc1ccc(/C=N/Nc2cc(N3CCOCC3)ncn2)c(O)c1 | -15.1% | / | / | / | / | -101.2*
CCc1cc2c(=O)c(-c3ccc4c(c3)OCCO4)coc2c(CN2CCCCC2C)c1O (stereo not given) | -19.4% | ? | ? | -5.3% | -22.1% | -61.5*
COc1ccc(-c2nc3cncnc3n(-c3ccccc3)c2=O)cc1 | 0.2% | / | / | / | / | /
Cc1ccccc1-c1cc2c(c(OC3CCOC3)c1)OCCN(C(=O)Cn1cccn1)C2 (stereo not given) | 2.2% | / | / | -10.2% | i | /
Cc1cc[n+](CC(=O)c2ccc(F)cc2)c2ccccc12 | / | / | / | -1.8% | -7.2% | /
